# Measurements taken from publication PMC7862700, “An all-to-all approach to the identification of sequence-specific readers for epigenetic DNA modifications on cytosine”.
# Assays:
# Test in all cases: DAPPL (digital affinity profiling via proximity ligation, sequencing); 10 mM Tris-HCl pH 7.5, 50 mM NaCl, 1 mM DTT, 4% glycerol, room temperature, 30 min; GST-TFs on glutathione beads, 16-mer random dsDNA library, 0.1% formaldehyde crosslink after washing; high values mean tight binding
# FLI1 = target: T1, FLI1 (Homo sapiens, UniProt Q01543 1-452); details: protein: recombinant; tags: N-terminal GST; dsDNA, one strand shown
# T1 sequence: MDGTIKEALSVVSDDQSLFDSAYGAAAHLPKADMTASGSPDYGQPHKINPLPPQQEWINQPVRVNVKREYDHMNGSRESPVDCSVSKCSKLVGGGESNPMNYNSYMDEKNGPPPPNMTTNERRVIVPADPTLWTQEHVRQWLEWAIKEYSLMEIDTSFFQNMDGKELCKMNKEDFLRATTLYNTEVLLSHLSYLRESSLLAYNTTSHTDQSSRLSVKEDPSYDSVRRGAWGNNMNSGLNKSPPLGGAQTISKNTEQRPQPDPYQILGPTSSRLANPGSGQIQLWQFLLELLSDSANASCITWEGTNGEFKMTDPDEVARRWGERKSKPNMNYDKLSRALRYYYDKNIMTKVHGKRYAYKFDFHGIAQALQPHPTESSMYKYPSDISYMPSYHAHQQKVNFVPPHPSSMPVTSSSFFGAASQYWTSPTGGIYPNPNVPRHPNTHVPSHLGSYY
# Outline: (§1)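 The binding signal reported is, for every hexamer, its read frequency for a factor over its read frequency for the tag-only sample. Reads came from pools of yeast-expressed, GST-fused human transcription factors on glutathione beads, barcoded with DNA and mixed with that sample, which were incubated with 200 nmole of a random double-stranded 16-mer DNA library in Tris/NaCl/DTT/glycerol buffer at room temperature for 30 min. After washing, the pools were crosslinked with 0.1% formaldehyde, proximity-ligated with BsaI/T4 ligase for 1 h at 37 °C, PCR-amplified and sequenced on an Illumina NextSeq500.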
# ELK1 = target: T2, ELK1 (Homo sapiens, UniProt P19419 1-428); details: protein: recombinant; tags: N-terminal GST; dsDNA, one strand shown
# T2 sequence: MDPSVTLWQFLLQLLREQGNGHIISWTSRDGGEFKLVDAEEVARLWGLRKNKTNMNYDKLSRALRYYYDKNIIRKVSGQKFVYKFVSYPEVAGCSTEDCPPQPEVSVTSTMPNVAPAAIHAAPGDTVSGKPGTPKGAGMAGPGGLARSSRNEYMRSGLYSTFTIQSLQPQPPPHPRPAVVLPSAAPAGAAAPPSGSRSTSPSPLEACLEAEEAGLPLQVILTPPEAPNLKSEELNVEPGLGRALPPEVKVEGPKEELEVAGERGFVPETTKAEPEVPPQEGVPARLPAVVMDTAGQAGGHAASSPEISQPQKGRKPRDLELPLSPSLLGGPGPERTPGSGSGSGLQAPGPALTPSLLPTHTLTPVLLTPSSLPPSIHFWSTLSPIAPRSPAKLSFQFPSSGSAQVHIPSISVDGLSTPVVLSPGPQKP
# Outline: as §1
# GABPA = target: T3, GABPA (Homo sapiens, UniProt Q06546 1-454); details: protein: recombinant; tags: N-terminal GST; dsDNA, one strand shown
# T3 sequence: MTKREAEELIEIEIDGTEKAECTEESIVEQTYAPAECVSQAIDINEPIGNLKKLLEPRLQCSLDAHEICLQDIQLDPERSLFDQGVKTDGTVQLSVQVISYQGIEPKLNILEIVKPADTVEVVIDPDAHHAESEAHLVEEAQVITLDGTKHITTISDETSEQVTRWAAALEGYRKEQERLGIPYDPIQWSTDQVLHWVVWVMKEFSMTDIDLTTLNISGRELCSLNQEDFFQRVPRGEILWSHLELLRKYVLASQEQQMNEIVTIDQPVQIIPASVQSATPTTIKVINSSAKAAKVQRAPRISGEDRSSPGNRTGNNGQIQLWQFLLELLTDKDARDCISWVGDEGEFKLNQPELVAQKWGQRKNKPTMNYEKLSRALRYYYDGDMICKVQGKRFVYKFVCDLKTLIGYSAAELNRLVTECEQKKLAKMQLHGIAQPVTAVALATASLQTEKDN
# Outline: as §1
# ERG = target: T4, ERG (Homo sapiens, UniProt P11308 1-479); details: protein: recombinant; tags: N-terminal GST; dsDNA, one strand shown
# T4 sequence: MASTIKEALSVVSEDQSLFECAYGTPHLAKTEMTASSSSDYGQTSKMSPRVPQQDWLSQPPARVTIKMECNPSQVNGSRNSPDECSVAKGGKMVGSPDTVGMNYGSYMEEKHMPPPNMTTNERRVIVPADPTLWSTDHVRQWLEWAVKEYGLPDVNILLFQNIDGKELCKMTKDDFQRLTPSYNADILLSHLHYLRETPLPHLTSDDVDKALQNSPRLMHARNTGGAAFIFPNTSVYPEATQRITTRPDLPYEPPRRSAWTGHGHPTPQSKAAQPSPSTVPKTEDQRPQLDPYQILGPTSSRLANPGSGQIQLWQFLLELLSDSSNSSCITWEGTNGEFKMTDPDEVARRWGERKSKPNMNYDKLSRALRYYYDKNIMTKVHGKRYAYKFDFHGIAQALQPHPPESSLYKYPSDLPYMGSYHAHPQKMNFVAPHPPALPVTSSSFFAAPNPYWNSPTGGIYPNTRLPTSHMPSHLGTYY
# Outline: as §1
# ELF1 = ELF1 (Homo sapiens, UniProt P32519 1-619); details: protein: recombinant; tags: N-terminal GST; dsDNA, one strand shown
# Outline: as §1
# EHF = target: T5, EHF (Homo sapiens, UniProt Q9NZC4 1-300); details: protein: recombinant; tags: N-terminal GST; dsDNA, one strand shown
# T5 sequence: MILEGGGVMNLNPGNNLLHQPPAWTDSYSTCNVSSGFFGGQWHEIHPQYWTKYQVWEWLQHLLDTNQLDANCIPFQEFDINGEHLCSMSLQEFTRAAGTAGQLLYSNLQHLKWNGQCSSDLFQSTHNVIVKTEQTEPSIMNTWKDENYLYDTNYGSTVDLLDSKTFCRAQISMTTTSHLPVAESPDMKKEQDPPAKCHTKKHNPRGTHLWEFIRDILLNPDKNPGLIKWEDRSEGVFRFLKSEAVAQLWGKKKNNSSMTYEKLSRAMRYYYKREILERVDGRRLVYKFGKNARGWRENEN
# Outline: as §1
# SPI1 = SPI1 (Homo sapiens, UniProt P17947 1-270); details: protein: recombinant; tags: N-terminal GST; dsDNA, one strand shown
# Outline: as §1
# SPIB = SPIB (Homo sapiens, UniProt Q01892 1-262); details: protein: recombinant; tags: N-terminal GST; dsDNA, one strand shown
# Outline: as §1
# ELK3 = target: T6, ELK3 (Homo sapiens, UniProt P41970 1-407); details: protein: recombinant; tags: N-terminal GST; dsDNA, one strand shown
# T6 sequence: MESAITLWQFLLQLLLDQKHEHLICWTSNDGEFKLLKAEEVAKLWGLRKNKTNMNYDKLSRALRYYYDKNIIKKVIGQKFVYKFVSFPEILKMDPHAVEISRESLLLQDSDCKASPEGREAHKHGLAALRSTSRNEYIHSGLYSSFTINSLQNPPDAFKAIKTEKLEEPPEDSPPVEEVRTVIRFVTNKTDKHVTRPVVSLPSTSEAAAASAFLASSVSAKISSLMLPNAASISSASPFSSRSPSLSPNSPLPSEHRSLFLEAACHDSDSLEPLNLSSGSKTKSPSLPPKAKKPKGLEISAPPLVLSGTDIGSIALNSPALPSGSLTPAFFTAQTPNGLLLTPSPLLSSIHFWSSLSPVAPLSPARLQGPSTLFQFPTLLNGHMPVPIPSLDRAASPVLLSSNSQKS
# Outline: as §1
# FEV = target: T7, FEV (Homo sapiens, UniProt Q99581 1-238); details: protein: recombinant; tags: N-terminal GST; dsDNA, one strand shown
# T7 sequence: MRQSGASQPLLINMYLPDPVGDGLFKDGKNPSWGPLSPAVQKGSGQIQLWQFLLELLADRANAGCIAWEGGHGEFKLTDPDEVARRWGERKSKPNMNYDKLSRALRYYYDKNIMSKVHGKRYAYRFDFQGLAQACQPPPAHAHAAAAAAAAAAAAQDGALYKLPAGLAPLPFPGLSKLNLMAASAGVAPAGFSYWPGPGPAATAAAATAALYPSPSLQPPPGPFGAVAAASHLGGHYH
# Outline: as §1
# ETV5 = ETV5 (Homo sapiens, UniProt P41161 1-510); details: protein: recombinant; tags: N-terminal GST; dsDNA, one strand shown
# Outline: as §1
# HSF1 = HSF1 (Homo sapiens, UniProt Q00613 1-529); details: protein: recombinant; tags: N-terminal GST; chain copies: 3; dsDNA, one strand shown
# Outline: as §1
# SPIC = target: T8, SPIC (Homo sapiens, UniProt Q8N5J4 1-248); details: protein: recombinant; tags: N-terminal GST; dsDNA, one strand shown
# T8 sequence: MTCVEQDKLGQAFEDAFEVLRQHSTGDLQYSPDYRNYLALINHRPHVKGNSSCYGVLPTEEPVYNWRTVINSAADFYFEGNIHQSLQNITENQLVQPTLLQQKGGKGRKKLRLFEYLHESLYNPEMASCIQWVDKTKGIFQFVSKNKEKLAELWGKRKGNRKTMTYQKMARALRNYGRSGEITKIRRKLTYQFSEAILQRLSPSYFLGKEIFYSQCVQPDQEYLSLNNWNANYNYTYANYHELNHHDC
# Outline: as §1
# ELF4 = ELF4 (Homo sapiens, UniProt Q99607 1-663); details: protein: recombinant; tags: N-terminal GST; dsDNA, one strand shown
# Outline: as §1
# ELK4 = target: T9, ELK4 (Homo sapiens, UniProt P28324-2 1-405); details: protein: recombinant; tags: N-terminal GST; dsDNA, one strand shown
# T9 sequence: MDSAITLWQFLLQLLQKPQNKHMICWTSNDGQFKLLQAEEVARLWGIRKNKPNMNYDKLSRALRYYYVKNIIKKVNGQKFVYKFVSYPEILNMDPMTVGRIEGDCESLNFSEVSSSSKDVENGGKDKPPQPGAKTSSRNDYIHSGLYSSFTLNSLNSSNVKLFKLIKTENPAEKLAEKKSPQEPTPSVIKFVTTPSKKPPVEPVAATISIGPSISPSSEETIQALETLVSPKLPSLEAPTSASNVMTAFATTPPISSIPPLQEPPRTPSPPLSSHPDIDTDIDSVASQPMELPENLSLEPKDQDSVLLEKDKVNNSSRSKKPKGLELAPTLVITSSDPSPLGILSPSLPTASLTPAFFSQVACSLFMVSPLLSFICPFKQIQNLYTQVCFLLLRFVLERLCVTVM
# Outline: as §1
# ETV2 = target: T10, ETV2 (Homo sapiens, UniProt O00321 1-342); details: protein: recombinant; tags: N-terminal GST; dsDNA, one strand shown
# T10 sequence: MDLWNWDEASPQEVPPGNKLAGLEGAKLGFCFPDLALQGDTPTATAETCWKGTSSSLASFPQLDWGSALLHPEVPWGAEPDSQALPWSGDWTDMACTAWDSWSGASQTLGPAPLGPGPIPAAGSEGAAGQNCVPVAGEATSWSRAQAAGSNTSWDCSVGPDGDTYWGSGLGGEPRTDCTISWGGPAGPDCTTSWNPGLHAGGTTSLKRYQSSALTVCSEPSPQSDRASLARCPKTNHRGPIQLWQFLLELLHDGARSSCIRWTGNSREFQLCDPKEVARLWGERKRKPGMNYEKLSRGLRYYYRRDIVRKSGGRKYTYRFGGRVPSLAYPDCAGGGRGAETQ
# Outline: as §1
# ELF3 = target: T11, ELF3 (Homo sapiens, UniProt P78545 1-371); details: protein: recombinant; tags: N-terminal GST; dsDNA, one strand shown
# T11 sequence: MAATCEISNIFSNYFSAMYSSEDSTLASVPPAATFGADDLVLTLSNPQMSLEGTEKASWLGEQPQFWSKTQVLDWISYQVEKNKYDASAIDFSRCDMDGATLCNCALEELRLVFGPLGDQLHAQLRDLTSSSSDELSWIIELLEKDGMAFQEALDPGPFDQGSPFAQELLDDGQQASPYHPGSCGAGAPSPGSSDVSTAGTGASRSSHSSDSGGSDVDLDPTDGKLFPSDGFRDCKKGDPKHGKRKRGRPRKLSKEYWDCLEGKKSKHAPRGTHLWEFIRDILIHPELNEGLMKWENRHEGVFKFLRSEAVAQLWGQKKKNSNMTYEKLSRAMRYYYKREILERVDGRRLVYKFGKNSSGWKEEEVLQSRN
# Outline: as §1
# ETV1 = ETV1 (Homo sapiens, UniProt P50549 1-477); details: protein: recombinant; tags: N-terminal GST; dsDNA, one strand shown
# Outline: as §1
# Sequence of SPIB (Q01892 whole entry): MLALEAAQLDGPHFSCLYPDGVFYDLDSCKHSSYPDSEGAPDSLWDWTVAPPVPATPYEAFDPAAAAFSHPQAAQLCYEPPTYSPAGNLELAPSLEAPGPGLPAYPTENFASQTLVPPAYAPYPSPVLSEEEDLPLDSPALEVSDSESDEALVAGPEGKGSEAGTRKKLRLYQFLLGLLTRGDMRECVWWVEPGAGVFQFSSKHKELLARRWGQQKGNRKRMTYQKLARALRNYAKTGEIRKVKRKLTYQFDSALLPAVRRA
# Sequence of ETV5 (P41161 whole entry): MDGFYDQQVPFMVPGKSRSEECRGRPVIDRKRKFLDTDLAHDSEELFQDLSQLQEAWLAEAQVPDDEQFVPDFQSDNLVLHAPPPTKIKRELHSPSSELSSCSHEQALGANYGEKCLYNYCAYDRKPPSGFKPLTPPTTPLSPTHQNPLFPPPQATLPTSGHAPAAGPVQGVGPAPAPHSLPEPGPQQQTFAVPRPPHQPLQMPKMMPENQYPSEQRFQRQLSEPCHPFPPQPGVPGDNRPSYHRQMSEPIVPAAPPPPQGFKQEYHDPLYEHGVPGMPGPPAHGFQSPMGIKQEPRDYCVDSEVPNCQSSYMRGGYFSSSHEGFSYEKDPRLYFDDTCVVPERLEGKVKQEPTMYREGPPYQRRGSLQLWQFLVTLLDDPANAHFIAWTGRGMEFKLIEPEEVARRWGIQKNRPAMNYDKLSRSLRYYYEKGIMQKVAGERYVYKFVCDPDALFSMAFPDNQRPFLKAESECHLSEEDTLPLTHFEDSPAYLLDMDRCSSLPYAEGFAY
# Sequence of ETV1 (P50549 whole entry): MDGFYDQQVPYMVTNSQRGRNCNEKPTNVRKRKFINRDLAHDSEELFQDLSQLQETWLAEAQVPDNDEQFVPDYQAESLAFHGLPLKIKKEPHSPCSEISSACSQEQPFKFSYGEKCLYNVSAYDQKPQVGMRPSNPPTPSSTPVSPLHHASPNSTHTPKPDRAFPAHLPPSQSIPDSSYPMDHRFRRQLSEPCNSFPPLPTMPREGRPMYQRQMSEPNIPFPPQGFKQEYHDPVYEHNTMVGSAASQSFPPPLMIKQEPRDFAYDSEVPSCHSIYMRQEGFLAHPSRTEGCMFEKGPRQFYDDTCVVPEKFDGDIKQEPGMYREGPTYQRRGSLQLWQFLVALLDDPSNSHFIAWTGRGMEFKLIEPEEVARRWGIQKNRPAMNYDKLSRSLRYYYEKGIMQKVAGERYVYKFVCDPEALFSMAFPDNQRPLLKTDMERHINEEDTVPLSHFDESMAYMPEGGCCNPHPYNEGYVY
# Sequence of HSF1 (Q00613 whole entry): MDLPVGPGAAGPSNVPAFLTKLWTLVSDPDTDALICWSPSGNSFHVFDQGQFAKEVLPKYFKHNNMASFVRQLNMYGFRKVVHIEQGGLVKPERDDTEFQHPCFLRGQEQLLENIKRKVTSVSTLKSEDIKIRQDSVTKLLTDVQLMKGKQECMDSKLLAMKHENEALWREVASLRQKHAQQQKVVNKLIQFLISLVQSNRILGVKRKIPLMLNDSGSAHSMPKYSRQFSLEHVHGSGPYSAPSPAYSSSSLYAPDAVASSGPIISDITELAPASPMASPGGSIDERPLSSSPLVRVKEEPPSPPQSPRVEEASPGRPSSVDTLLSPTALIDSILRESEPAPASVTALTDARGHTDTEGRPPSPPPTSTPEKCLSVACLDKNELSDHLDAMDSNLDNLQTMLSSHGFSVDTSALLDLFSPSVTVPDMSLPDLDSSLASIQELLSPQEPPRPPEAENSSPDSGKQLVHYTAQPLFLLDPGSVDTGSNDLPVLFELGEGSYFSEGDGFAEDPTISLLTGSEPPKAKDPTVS
# Sequence of ELF1 (P32519 whole entry): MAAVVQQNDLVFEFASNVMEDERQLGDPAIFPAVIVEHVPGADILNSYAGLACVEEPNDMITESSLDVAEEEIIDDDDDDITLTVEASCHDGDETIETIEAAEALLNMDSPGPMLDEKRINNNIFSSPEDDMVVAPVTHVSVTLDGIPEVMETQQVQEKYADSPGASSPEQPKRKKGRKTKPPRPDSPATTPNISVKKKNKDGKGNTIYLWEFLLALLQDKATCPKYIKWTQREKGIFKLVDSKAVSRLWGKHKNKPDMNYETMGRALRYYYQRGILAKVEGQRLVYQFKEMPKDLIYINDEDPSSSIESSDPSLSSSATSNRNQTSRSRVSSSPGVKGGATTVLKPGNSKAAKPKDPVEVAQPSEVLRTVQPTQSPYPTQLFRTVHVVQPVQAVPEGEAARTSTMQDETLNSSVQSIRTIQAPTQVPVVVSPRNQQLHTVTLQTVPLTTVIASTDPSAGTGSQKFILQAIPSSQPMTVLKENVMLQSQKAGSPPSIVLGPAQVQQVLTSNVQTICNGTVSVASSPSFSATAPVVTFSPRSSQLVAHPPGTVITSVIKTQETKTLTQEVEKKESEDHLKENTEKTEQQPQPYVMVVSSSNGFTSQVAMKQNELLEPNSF
# Sequence of ELF4 (Q99607 whole entry): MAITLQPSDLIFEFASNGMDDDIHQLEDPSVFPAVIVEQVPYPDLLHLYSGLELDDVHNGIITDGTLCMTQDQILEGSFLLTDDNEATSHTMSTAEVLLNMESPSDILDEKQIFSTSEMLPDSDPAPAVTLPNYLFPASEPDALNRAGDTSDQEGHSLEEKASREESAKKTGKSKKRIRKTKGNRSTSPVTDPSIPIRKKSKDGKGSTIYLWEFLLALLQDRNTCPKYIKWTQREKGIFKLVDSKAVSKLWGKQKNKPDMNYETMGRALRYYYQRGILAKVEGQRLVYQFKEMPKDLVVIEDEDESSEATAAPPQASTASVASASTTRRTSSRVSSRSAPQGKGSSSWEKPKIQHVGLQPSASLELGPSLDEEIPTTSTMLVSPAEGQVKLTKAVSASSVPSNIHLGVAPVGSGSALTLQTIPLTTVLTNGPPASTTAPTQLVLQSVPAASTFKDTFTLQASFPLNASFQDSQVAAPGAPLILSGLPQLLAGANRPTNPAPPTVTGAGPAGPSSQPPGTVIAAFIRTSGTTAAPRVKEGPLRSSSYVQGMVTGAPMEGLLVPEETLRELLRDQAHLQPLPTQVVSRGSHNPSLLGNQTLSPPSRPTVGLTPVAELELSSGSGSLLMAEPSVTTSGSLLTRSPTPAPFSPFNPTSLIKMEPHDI
sequence,measurement,setting,value
CACGAC,binding signal,FLI1,"1.27 fold enrichment (6-mer frequency, TF over GST control)"
same,binding signal,ELK1,"1.29 fold enrichment (6-mer frequency, TF over GST control)"
same,binding signal,GABPA,"1.33 fold enrichment (6-mer frequency, TF over GST control)"
same,binding signal,ERG,"1.22 fold enrichment (6-mer frequency, TF over GST control)"
same,binding signal,ELF1,"1.21 fold enrichment (6-mer frequency, TF over GST control)"
same,binding signal,EHF,"1.28 fold enrichment (6-mer frequency, TF over GST control)"
same,binding signal,SPI1,"1.14 fold enrichment (6-mer frequency, TF over GST control)"
same,binding signal,SPIB,"1.23 fold enrichment (6-mer frequency, TF over GST control)"
same,binding signal,ELK3,"1.29 fold enrichment (6-mer frequency, TF over GST control)"
same,binding signal,FEV,"1.29 fold enrichment (6-mer frequency, TF over GST control)"
same,binding signal,ETV5,"1.28 fold enrichment (6-mer frequency, TF over GST control)"
same,binding signal,HSF1,"1.05 fold enrichment (6-mer frequency, TF over GST control)"
same,binding signal,SPIC,"1.26 fold enrichment (6-mer frequency, TF over GST control)"
same,binding signal,ELF4,"1.35 fold enrichment (6-mer frequency, TF over GST control)"
same,binding signal,ELK4,"1.53 fold enrichment (6-mer frequency, TF over GST control)"
same,binding signal,ETV2,"1.34 fold enrichment (6-mer frequency, TF over GST control)"
same,binding signal,ELF3,"1.32 fold enrichment (6-mer frequency, TF over GST control)"
same,binding signal,ETV1,"1.15 fold enrichment (6-mer frequency, TF over GST control)"
